Our source for the Percent Effect values is ChEMBL document CHEMBL3988442, “University of Dundee, Small-Polar-MMV Screening Library” (2021).

Hit rate of the full screen: of about 69,000 compounds, about 50 (0.07%) showed an effect of 50% or more. What follows is part of a selection rich in strong results, with near analogues and random picks from the rest.

Sequence of Lysine--tRNA ligase (Plasmodium falciparum (isolate 3D7)) (Q8IDJ8 1-583): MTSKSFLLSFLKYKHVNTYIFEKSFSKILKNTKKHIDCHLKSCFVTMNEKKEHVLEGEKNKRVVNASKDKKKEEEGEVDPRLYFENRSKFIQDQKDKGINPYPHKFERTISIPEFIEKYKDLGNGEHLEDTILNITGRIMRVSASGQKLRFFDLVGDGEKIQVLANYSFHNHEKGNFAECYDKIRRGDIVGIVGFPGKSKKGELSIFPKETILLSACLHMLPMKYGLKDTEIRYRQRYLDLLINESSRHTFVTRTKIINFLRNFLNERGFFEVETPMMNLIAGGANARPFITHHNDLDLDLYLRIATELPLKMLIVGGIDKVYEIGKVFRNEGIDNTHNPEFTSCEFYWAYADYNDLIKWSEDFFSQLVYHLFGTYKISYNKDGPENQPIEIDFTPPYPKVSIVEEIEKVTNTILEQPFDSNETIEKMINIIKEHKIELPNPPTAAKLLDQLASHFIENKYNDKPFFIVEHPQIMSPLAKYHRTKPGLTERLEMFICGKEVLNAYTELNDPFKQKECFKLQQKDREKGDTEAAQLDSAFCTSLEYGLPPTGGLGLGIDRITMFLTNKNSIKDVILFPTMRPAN

This experiment addresses Lysine--tRNA ligase (Plasmodium falciparum (isolate 3D7)) (UniProt Q8IDJ8). The experiment can be described thus: Pf-KRS-1 (Lysyl-RNA Synthetase-1, KRS-1, cytosolic KRS) from Plasmodium falciparum. Inhibitor assay, 384 well plate, luminescence read. Conditions: 30 µM. Also on record: scale not given: in the data most compounds retested in dose-response had high values. The experiment is classed as functional.
Turning to `Cc1cc(CN2C[C@@H]3CN(Cc4ccsc4)CCO[C@@H]3C2)no1`, the Percent Effect turned out to be 3.95%. For `Cc1ccc(-c2noc(CN3CCc4nn(C)c(=O)cc4C3)n2)cc1`, the Percent Effect was 1.64%. As to `COC[C@@]12CCO[C@@H]1CCN(Cc1ccccc1OC)C2`, the Percent Effect was 6.78%. Regarding `COc1ccc(CC(=O)N2CC[C@@H]3CN(C)S(=O)(=O)[C@@H]3CC2)cc1`, the Percent Effect stood at 3.63%. `CCCN(CCc1cccc(F)c1)c1ccc2nnnn2n1`: the Percent Effect was found to be 10.9%.

Take `Cn1cc(NC(=O)CCc2ccsc2)ccc1=O`: the Percent Effect came out at 7.87%.

For `CC(C)CN1Cc2nc(N3CCCC3)ncc2C1=O`, the Percent Effect came to 6.16%. As for `Cc1ccsc1C1CC(=O)Nc2c1cnn2C(C)C` (stereo unspecified), the Percent Effect was found to be 3.08%. As for `COc1ccc(OC)c(C2CCN(CC(C)(C)N3CCOCC3)C2)c1` (stereo unspecified), the figure is 1.11%; as for `CN1[C@H](CN2CCCC2)C[C@@H]2CN(C(=O)Cc3cccs3)CC[C@@H]21`, -1.4%. With `COc1ccccc1C1CC(=O)Nc2c1c(=O)[nH]n2C1CCCC1` (stereo unspecified), the Percent Effect was found to be 5.39%.

Turning to `CN(C(=O)c1ccccn1)c1nc2c(s1)CCc1c-2cnn1C`, the Percent Effect was determined as 0.965%.

With `O=C(NC1CCCC1)[C@H]1CC[C@@H]2[C@@H](CCN2c2ncc(F)cn2)O1`, the Percent Effect is -0.28%. As for `Cc1cc(=O)n(C)cc1NC(=O)Cc1cccc(F)c1`, the figure is 19.8%; as for `CCCN(C(=O)c1cnccn1)c1nc2c(s1)CCc1c-2cnn1C`, 10.8%; as for `COCc1nc2cc(NCc3scnc3C)ccc2o1`, 13.6%.

With `Cc1noc(C)c1CN1CC[C@H]2[C@H]1CCN2CC1CCOCC1`, the Percent Effect came out at 59%. `COCCN1CCO[C@@H]2CN(Cc3ccc(C)o3)C[C@@H]2C1`: the Percent Effect was 3.96%. As for `COc1cccc(C2CC(=O)Nc3nc(N)sc32)c1OC` (stereo unspecified), the figure is 62.7%; as for `COc1ccc(C2CC(=O)Nc3nc(N4CCOCC4)sc32)cc1` (stereo unspecified), 82.2%. In the case of `COCCn1cc(NC(=O)NC(C)CCc2ccccc2)ccc1=O` (stereo unspecified), the Percent Effect was determined as 64.7%.

As for `Cc1cccc(CO[C@H]2CN(c3nnc(C)s3)[C@@H]3CCCO[C@H]23)n1`, the Percent Effect is 3.74%.

`O=S1(=O)C[C@@H]2[C@H](C1)N(Cc1ccoc1)CCN2Cc1ccncc1`: the Percent Effect was 8.97%. Regarding `O=C(NCC1CC1)[C@@H]1CC[C@@H]2[C@@H](CCN2Cc2ccco2)O1`, the Percent Effect was -0.532%. As to `COCCN(C(=O)c1cnccn1)c1nc2c(s1)CCc1c-2cnn1C`, the Percent Effect amounted to 8.73%. As to `c1ncc2c(n1)CN(CC1CCCCO1)CC2` (stereo unspecified), the Percent Effect worked out at 84.6%. Turning to `CC(CCc1ccccc1)NC(=O)Nc1cnn(CC(N)=O)c1` (stereo unspecified), the Percent Effect was determined as 2.54%. Take `COc1cccc(-c2n[nH]c3c2CN(C(=O)c2cccc(=O)[nH]2)CC3)c1`: the Percent Effect was determined as 55.1%. As to `CC(C)=CCN1C(=O)[C@H]2CC[C@@H]1CN(C(=O)CCc1n[nH]c(C)c1C)C2`, the Percent Effect was -4.7%.

`COc1cccc(C2SCC(=O)Nc3ccsc32)c1OC` (stereo unspecified): the Percent Effect is 1.9%. As for `Cc1cc(Br)c(O)c(-c2nc(N3CCOCC3)sc2C)c1`, the figure is 2.13%.

As for `O=C(N1CCCO1)[C@@]12CCO[C@@H]1CCN(Cc1ccccc1)C2`, the Percent Effect is 4.7%. Consider `COCC(=O)N1CCN(S(=O)(=O)c2ccccc2)[C@H]2CS(=O)(=O)C[C@H]21`, for which the Percent Effect stood at 2.66%. Turning to `O=C(CC1CCCC1)N1C[C@@H]2CCN(c3cccnc3)C[C@@H]2C1`, the Percent Effect was found to be 1.75%. Regarding `CO[C@H]1CC[C@H]2[C@H]1OCCN2Cc1ccc(F)c(F)c1`, the Percent Effect is -6.11%. As for `Cc1c(Cl)cccc1S(=O)(=O)N1C[C@@H]2CC[C@H](C1)N(C)C2=O`, the figure is 3.71%; as for `O=C(c1cscn1)N1CC[C@@H]2[C@@H]1CCN2C1CCOCC1`, 1.62%; as for `COc1ccc(C2CC(=O)NCc3nc(N(C)C)sc32)c(O)c1` (stereo unspecified), 1.01%. On to `CNC(=O)[C@@H]1C[C@H]2CN(Cc3csc(C)n3)C[C@H]2N1C(C)C`, for which the Percent Effect was 4.1%. For the compound `Cn1ncc2c1NC(=O)CC2c1c(F)cccc1Cl` (stereo unspecified), the Percent Effect was 2.46%. For the compound `Cn1nc2c(cc1=O)CN(CC1CCCCO1)CC2` (stereo unspecified), the Percent Effect came to 50.5%. For `O=C(c1cccnc1)N1C[C@H]2CN(Cc3cccc(F)c3)C(=O)[C@H]2C1`, the Percent Effect worked out at 7.87%. As for `O=C(NC1CC(F)(F)C1)[C@]12COC[C@H]1CN(Cc1ccsc1)C2`, the figure is 3.2%; as for `CC(C)Oc1ccccc1C1CC(=O)Nc2c1cnn2C` (stereo unspecified), 1.57%; as for `CC(NC(=O)C1=NN(C)C(=O)CC1)c1ccccc1Cl` (stereo unspecified), 7.44%. Then `Cn1cc(NC(=O)NCc2ccsc2)ccc1=O`, with 73.2%. Consider `c1cnc(N2CC[C@@H]3CN(Cc4ccncc4)CCO[C@@H]3C2)nc1`, for which the Percent Effect was 4.97%. Then `O=C(c1cocn1)N1C[C@H]2CCC[C@@]2(COCc2cccnc2)C1`, with 2.44%; and `Cc1noc(C)c1CN1CC[C@H]2[C@@H]1CCC(=O)N2CC1CCOCC1`, with 3.41%; and `O=C1CC(c2ccccc2F)c2c(n3ccsc3nc2=O)N1` (stereo unspecified), with 6.5%. Regarding `CCC1CCC(CNC(=O)c2c[nH]c(=O)c(Cl)c2)CC1` (stereo unspecified), the Percent Effect was determined as 67.6%. Regarding `O=C(N1CCCC1)N1C[C@H]2CCC[C@@]2(COCc2ccccn2)C1`, the Percent Effect was 2.76%. `CCCn1cc(NC(=O)c2ccc(S(=O)(=O)CC)cc2)ccc1=O`: the Percent Effect was determined as 78.9%. As for `CC1(C)CC(N2Cc3nc(N)ncc3C2=O)CC(C)(C)N1`, the figure is 1.77%; as for `CC(C)Oc1ccccc1C1CC(=O)Nc2nc(N3CCOCC3)sc21` (stereo unspecified), 82.6%. `Cn1ncc2c1NC(=O)CC2c1ccccc1Cl` (stereo unspecified): the Percent Effect worked out at 6.28%. `COc1ccccc1C1CC(=O)Nc2c1c(=O)[nH]n2C(C)C` (stereo unspecified): the Percent Effect was found to be -1.35%. Then `CN1CCC(N2Cc3nc(N)ncc3C2=O)CC1`, with 2.22%. As for `Cc1cc(=O)n(C)cc1NC(=O)Cc1cc(F)ccc1F`, the figure is 69.1%; as for `CCCN(C(=O)c1cnc(C)cn1)c1nc2c(s1)CCc1c-2cnn1C`, 40.4%. As for `COc1ccc(OC)c(C2SCC(=O)Nc3n[nH]cc32)c1` (stereo unspecified), the figure is 4.67%.
